Assay results: PubChem BioAssay AID463173 (ICCB-Longwood Screening Facility, Harvard Medical School, 2010)
Among all 52,000 compounds or so, about 1,700 (3.3%) were called active. Cut-off read from the data, not from the text of the source: active = survival mostly below about 52% (no sharp cut-off); inactive = mostly above about 56%. Many of the other results were omitted from the sample, so actives are more common in it than they were.

System: Wild type
Assay: growth inhibition of S. aureus wild type versus tarO mutant, primary screen, teichoic acid synthesis inhibitors, RN4220, OD600 (AID 463173)
Settings: S. aureus RN4220 wild type/DeltatarO growth, OD600, 18 h, hits give low values, screened at 18.75 µg/mL (by protocol)

Row | Compound | survival
1 | CCc1ccc(N2CCn3c2nc2c3c(=O)n(C/C=C/c3ccccc3)c(=O)n2C)cc1 | 79% (inactive)
2 | CC1=C(C(=O)OCC2CCCCC2)C(c2cccc(Cl)c2Cl)CC(=O)N1 (stereo not drawn) | 76% (inactive)
3 | Clc1ccc(CCNC(c2nnc(-c3ccccc3)o2)c2ccccc2Cl)cc1 (stereo not drawn) | 3% (active)
4 | CCOc1ccc(-c2nnc(SCC(=O)NCc3ccccc3Cl)o2)cc1 | 85% (inactive)
5 | COc1ccc(CNC(=O)CSc2nc(-c3ccc(OC)cc3)cc(C(F)(F)F)n2)cc1 | 93% (inactive)
6 | CCOC(=O)c1cnc2c(C)cccc2c1Nc1ccc(OC(C)C)cc1 | 3% (active)
7 | O=C(NCc1ccccc1)N(Cc1cccnc1)Cc1cc2cc3c(cc2[nH]c1=O)OCCO3 | 102% (inactive)
8 | Cc1c2cnn(-c3ccccc3)c(=O)c2c(C)n1C(C)C(=O)Nc1ccccc1C(F)(F)F (stereo not drawn) | 81% (inactive)
9 | COc1ccc(NC(=O)c2oc3ccc(S(=O)(=O)N4CCCCC4)cc3c2C)cc1Cl | 73% (inactive)
10 | Cc1ccc2nc(N3CCN(c4cccc(Cl)c4)CC3)c3nnnn3c2c1 | 72% (inactive)
11 | N=C1SCC(=O)N1c1ccc(Cl)cc1 | 124% (inactive)
12 | O=C(NCc1ccccc1)c1ccc2oc(=O)n(Cc3ccccc3)c2c1 | 71% (inactive)
13 | Cc1ccc(OCCn2cc(C(=O)C3CCCCC3)c3ccccc32)cc1 | 1% (active)
14 | COc1ccc(-n2c(=O)c3sc4ccccc4c3n(Cc3ccccc3C)c2=O)cc1OC | 89% (inactive)
15 | COc1ccc(CCNC(=O)CSc2nc3ccccc3nc2Cc2ccc(C)cc2)cc1OC | 52% (inactive)
16 | COC(=O)c1ccc([C@@H]2Nc3c(cccc3C(F)(F)F)[C@@H]3C=CC[C@@H]32)cc1 | 3% (active)
17 | CCC(C)NC(=O)CSc1nc2ccc(C(C)C)cc2cc1C#N (stereo not drawn) | 103% (inactive)
18 | COc1ccccc1OC(C)C(=O)N1CCN(CCc2ccccn2)CC1 (stereo not drawn) | 82% (inactive)
19 | CCOC(=O)CC(NC(=O)Cn1nnc(-c2ccc(C(F)(F)F)cc2)n1)c1ccc(C)cc1 (stereo not drawn) | 87% (inactive)
20 | CCCCNC(=O)CN1C(=O)CSc2ccc(S(=O)(=O)N3CCC(C)CC3)cc21 | 92% (inactive)
21 | COC(=O)Cn1c(SCCOc2ccccc2Cl)nc2ccccc21 | 81% (inactive)
22 | Cc1cc(OC(C)C(=O)Nc2sc3c(c2C(N)=O)CCCC3)ccc1Cl (stereo not drawn) | 82% (inactive)
23 | Cc1cccc(C(=O)N2CCc3cc(CNC(=O)c4cc5ccccc5[nH]4)ccc32)c1 | 72% (inactive)
24 | CC(C)OCCCn1c(SCc2ccccc2C#N)nc2c(sc3ccccc32)c1=O | 76% (inactive)
25 | Cc1ccc(CSc2ccc3nnc(CCNS(=O)(=O)c4ccc(C)cc4)n3n2)cc1 | 82% (inactive)
26 | O=c1c2sc3ccccc3c2n(Cc2ccccc2F)c(=O)n1CCc1ccccc1 | 86% (inactive)
27 | CC(C)c1ccc(S(=O)(=O)Nc2ccc(O)c(Sc3nc4ccccc4s3)c2)cc1 | 0% (active)

Row | Compound | survival
28 | O=C(Nc1c(C(=O)N2CCOCC2)cnn1-c1ccccc1)c1ccccc1F | 104% (inactive)
29 | CCN(CC)C(=O)CSc1nsc(SCC(=O)N(CC)CC)c1C#N | 102% (inactive)
30 | O=C(CS(=O)(=O)c1cccc2nsnc12)NCc1ccccc1Cl | 136% (inactive)
31 | CCOc1cc(CNC(=O)C(NS(=O)(=O)c2cccs2)C(C)C)cc(OCC)c1OCC (stereo not drawn) | 65% (inactive)
32 | CCN1CCN(c2cc3c(cc2F)c(=O)c(S(=O)(=O)c2cc(C)cc(C)c2)cn3CC)CC1 | -3% (active)
33 | CCOc1ccc(NC(=O)CN2CCN(CC(=O)Nc3ccccc3OCC)CC2)cc1 | 81% (inactive)
34 | COc1ccc2c(c1)-c1nc(NC(=O)c3cc(Cl)ccc3OC)sc1CC2 | 74% (inactive)
35 | COc1ccc(-c2nc3ccccc3n3c(-c4ccc(OC)cc4)c4c(=O)n(C)c(=O)n(C)c4c23)cc1 | 75% (inactive)
36 | CCCCN(CCCC)CCNC(=O)c1cn(CC)c2ccc(S(=O)(=O)N3CCc4ccccc4C3)cc2c1=O | 84% (inactive)
37 | O=C(Nc1cccc(C(F)(F)F)c1)Nc1ccc2snnc2c1 | 29% (active)
38 | COC(=O)c1ccccc1NC(=O)c1cnc2c(-c3cccc(C)c3)c(C)nn2c1C | 133% (inactive)
39 | COc1ccc(CNc2nc3c(-c4cccc(F)c4)nnn3c3ccccc23)cc1 | 86% (inactive)
40 | COc1ccc(OC)c(CNS(=O)(=O)c2ccc(-c3cc(C(F)(F)F)on3)s2)c1 | -6% (active)
41 | CCCn1c(NCc2ccccc2F)nc2ccccc21 | 89% (inactive)
42 | CSc1ccc(/C=C(\C#N)C(=O)NC2CCCCC2)cc1 | 95% (inactive)
43 | CCc1ccc(-n2c(Cc3ccccc3)nnc2SCc2nc(-c3cccs3)no2)cc1 | 99% (inactive)
44 | CCOC(=O)c1ccc(N2CCN(c3ccc(F)cc3)CC2)c(NC(=O)Nc2cccc(OC)c2)c1 | 67% (inactive)
45 | Cc1cc(C)n(-c2nc3ccccc3nc2Nc2ccc(Cl)c(Cl)c2)n1 | 1% (active)
46 | CCc1ccc(OCCCn2c(-c3ccc(Cl)cc3)nc3ccccc3c2=O)cc1 | 52% (inactive)
47 | CCCCN(C(=O)CCn1c(=O)oc2ccccc21)c1ccccc1 | 71% (inactive)
48 | CC1CCCN(CCCNC(=O)c2cc(Sc3ccc(F)cc3)nc3ccccc23)C1 (stereo not drawn) | 14% (active)
49 | CCN1CCC(N(Cc2cccc(OC)c2)C(=O)Nc2cccc(C(F)(F)F)c2)CC1 | 66% (inactive)
50 | Cc1noc2nc(C(=O)O)nc(N3CCCCC3)c12 | 73% (inactive)
51 | COc1ccc(-c2c[n+](=O)c3c(n2[O-])CCC3)cc1 | 103% (inactive)
52 | CN(C)C(=O)c1ccc(N(C)S(=O)(=O)c2ccccc2)cc1 | 113% (inactive)
53 | O=C(CSc1nc2c([nH]c3ccccc32)c(=O)n1-c1ccc(F)cc1)NCc1ccco1 | 88% (inactive)
